Source: PubChem BioAssay
Activity calls are given as the source filed them.

What was measured:
[1] = E. coli DRC41 culture turbidity changes, primary screen, E. coli filamentation inducer project, strain DRC41, OD650, 48 h (AID 1152);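 further: E. coli MC1000 strain DRC41 lacking acrAB efflux pump and sulA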; settings: E. coli DRC41 (acrAB sulA), higher = more signal, called active from +8 up or from −8 down
[2] = small-molecule binders of probe aLefty1, primary screen, biochemical, small-molecule microarray, 635/667 nm fluorescence (AID 1153); settings: higher = more signal;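 further: score merges spot fluorescence with signal-to-noise ratio from the scanned slide images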
[3] = PSAC antagonists in infected red cells, primary screen, cell-based, P. falciparum Indochina, OD700, 1 h (AID 1154); settings: P. falciparum Indochina infected RBC osmotic lysis, higher = more signal, called active from +8 up or from −8 down
[4] = PSAC antagonists in infected red cells, primary screen, cell-based, P. falciparum Indochina, OD700, 2 h (AID 1155);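 further: lysis reports solute entry through the parasite surface anion channel PSAC; channel blockers reduce lysis of infected cells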; settings: P. falciparum Indochina infected erythrocytes, osmotic lysis OD700; higher = more signal, called active from +8 up or from −8 down
[5] = osmotic lysis modulators in infected erythrocytes, primary screen, PSAC antagonist project, cell-based, P. falciparum Indochina, OD700, 3 h (AID 1156); settings: higher = more signal, called active from +8 up or from −8 down
[6] = PSAC antagonists in infected red cells, primary screen, cell-based, P. falciparum Indochina, OD700, 18 h (AID 1157); settings: P. falciparum Indochina infected erythrocytes, osmotic lysis OD700, 18 h; higher = more signal, called active from +8 up or from −8 down
[7] = modulators of S6 phosphorylation in cells, primary screen, cell-based, A549, cytoblot, luminescence, serum-stimulated (AID 1158); settings: A549 phospho-S6 cytoblot, 5 h, higher = more signal;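 further: serum-stimulated A549 lung adenocarcinoma cells; signal is phosphorylated S6 detected by cytoblot immunostaining with HRP secondary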
[8] = biological target: NADPH oxidase 2 (Homo sapiens) (UniProt P04839); assay: NOX2-dependent H2O2 signal modulators, primary screen, NOX inhibitor project, cell-based, HEK293-NOX2, PMA-stimulated, Amplex Red fluorescence (AID 1159); settings: 45 min, higher = more signal, called active from +8 up or from −8 down; further: test concentration not given here
NADPH oxidase 2 (Homo sapiens), sequence (P04839 whole entry, looked up): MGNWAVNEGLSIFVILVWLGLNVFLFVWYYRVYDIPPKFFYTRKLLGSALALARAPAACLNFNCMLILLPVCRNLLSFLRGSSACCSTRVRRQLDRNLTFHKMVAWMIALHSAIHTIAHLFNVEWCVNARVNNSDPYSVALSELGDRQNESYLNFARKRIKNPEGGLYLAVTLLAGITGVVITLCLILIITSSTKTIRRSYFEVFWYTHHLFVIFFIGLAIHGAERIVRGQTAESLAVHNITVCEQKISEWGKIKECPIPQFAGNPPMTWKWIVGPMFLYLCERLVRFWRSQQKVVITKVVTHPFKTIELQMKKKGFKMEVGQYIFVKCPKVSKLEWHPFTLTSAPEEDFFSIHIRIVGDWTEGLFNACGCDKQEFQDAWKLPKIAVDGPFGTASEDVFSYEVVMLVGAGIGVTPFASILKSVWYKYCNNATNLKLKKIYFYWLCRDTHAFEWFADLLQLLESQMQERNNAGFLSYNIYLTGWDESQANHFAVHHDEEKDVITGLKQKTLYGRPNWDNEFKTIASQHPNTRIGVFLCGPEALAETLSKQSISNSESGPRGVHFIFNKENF

[9] = biological target: NADPH oxidase 4 (Homo sapiens) (UniProt Q9NPH5); assay: NOX4-dependent H2O2 signal modulators, primary screen, NOX inhibitor project, cell-based, HEK293-NOX4, tetracycline-induced, Amplex Red fluorescence (AID 1160); settings: 45 min, higher = more signal, called active from +8 up or from −8 down
NADPH oxidase 4 (Homo sapiens), sequence (Q9NPH5 whole entry, looked up): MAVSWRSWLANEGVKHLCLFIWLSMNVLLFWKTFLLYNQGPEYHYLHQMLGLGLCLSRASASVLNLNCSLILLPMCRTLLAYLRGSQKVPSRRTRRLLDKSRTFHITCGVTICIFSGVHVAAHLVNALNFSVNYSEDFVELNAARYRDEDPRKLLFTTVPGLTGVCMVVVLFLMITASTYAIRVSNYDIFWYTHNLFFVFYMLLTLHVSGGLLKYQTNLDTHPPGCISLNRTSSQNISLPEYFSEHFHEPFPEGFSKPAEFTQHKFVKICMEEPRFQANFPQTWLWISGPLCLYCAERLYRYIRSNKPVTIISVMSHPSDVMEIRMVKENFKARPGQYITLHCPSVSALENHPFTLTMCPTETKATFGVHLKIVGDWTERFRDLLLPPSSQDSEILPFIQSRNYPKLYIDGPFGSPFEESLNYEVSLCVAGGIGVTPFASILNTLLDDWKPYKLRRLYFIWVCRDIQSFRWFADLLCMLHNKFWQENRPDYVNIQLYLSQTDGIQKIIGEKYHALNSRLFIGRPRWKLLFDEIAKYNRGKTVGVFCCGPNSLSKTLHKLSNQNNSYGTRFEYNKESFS

[10] = biological target: NADPH oxidase 5 (Homo sapiens) (UniProt Q96PH1); assay: NOX5-dependent H2O2 signal modulators, primary screen, NOX inhibitor project, cell-based, HEK293-NOX5, Amplex Red fluorescence (AID 1161); settings: HEK293-NOX5, ionomycin, 45 min, higher = more signal
NADPH oxidase 5 (Homo sapiens), sequence (Q96PH1 whole entry, looked up): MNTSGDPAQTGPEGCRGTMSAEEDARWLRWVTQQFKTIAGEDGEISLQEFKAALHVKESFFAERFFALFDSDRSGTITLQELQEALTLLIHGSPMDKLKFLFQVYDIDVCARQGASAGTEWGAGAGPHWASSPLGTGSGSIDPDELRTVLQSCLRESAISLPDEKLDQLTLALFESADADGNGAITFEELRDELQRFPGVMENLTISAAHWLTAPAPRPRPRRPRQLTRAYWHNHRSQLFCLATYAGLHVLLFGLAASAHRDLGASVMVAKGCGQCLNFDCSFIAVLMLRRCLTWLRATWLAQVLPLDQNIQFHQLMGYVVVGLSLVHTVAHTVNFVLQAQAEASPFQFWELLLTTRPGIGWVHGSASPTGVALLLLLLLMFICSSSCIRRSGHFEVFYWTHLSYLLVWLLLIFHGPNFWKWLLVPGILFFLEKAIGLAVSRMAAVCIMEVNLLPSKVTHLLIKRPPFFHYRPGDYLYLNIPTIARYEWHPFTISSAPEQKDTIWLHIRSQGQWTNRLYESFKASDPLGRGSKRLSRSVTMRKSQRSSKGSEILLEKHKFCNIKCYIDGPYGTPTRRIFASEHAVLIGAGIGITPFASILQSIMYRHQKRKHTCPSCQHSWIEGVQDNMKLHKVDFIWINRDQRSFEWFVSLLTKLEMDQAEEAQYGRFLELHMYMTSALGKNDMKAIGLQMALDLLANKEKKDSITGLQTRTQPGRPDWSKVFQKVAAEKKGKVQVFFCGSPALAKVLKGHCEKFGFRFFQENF

[11] = A549 cell viability effects, profiling panel, calcein-AM fluorescence, 48 h, basal (AID 1162); settings: higher = more signal; further: test concentration not given here
[12] = adipocyte viability effects, profiling panel, cell-based, 3T3-L1 adipocytes, calcein-AM fluorescence, 48 h, basal (AID 1163); settings: 3T3-L1 adipocytes viability, higher = more signal; further: test concentration not given here
[13] = HepG2 cell viability effects, profiling panel, calcein-AM fluorescence, 48 h, basal (AID 1164); settings: higher = more signal; further: test concentration not given here
[14] = MM1S cell viability effects, profiling panel, calcein-AM fluorescence, 48 h, basal (AID 1165); settings: higher = more signal;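 further: viability of MM1S multiple myeloma cells under basal unstimulated conditions; test concentration not given here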
[15] = basal RPMI8226 viability, no added stimulus, profiling panel, cell-based, calcein-AM fluorescence, 48 h, PK04 Diversity Set (AID 1166); settings: RPMI8226 myeloma viability, higher = more signal;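 further: cells grown under basal conditions without added stimulus; test concentration not given here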
[16] = basal HepG2 mitochondrial membrane potential changes, profiling panel, cell-based, JC-1 fluorescence, 24 h, 100 nL compound (AID 1167); settings: higher = more signal; further: test concentration not given here
[17] = basal 3T3-L1 adipocyte mitochondrial potential changes, profiling panel, cell-based, JC-1 fluorescence, 3T3-L1 adipocytes, 24 h, 100 nL compound (AID 1168); settings: JC-1 mitochondrial fluorescence, higher = more signal, called active from +8 up or from −8 down; further: test concentration not given here
[18] = basal RPMI8226 mitochondrial membrane potential changes, profiling panel, cell-based, JC-1 fluorescence, 24 h, 100 nL compound (AID 1169); settings: RPMI8226 myeloma, JC-1 mitochondrial potential fluorescence, higher = more signal; further: test concentration not given here
[19] = basal MM1S mitochondrial membrane potential changes, profiling panel, cell-based, JC-1 fluorescence, 24 h, 100 nL compound (AID 1170); settings: higher = more signal; further: test concentration not given here
[20] = A549 lung cancer cell viability effects, profiling panel, resazurin fluorescence, 24 h, PK04 Diversity Set (AID 1171); settings: higher = more signal, called active from +8 up or from −8 down; further: test concentration not given here

SMILES: COCCOC(=O)N1C(=O)[C@@]2(c3cc(C#CCNC(N)=O)ccc31)[C@H](C(=O)N1CCN(c3ncccn3)CC1)[C@H]1C(=O)O[C@H](c3ccccc3)[C@H](c3ccccc3)N1[C@@H]2c1ccccc1OCCO
- z-score [1]: 1.07 (inactive)
- composite z-score [2]: 0.248
- z-score [3]: 2.72 (inactive)
- z-score [4]: 1.32 (inactive)
- z-score [5]: 0.749 (inactive)
- z-score [6]: 0.883 (inactive)
- z-score [7]: 0.915
- z-score [8]: 1.99 (inactive)
- z-score [9]: 0.756 (inactive)
- z-score [10]: -1.08
- z-score [11]: -0.246
- z-score [12]: 1.24
- z-score [13]: -0.539
- z-score [14]: -0.648
- z-score [15]: -0.876
- z-score [16]: -1.43
- z-score [17]: 1.29 (inactive)
- z-score [18]: -1.09
- z-score [19]: -1.04
- z-score [20]: 1.02 (inactive)

SMILES: [N-]=[N+]=NCc1ccccc1C[C@]1(C(=O)O)N=C(c2ccc(OCCCO)cc2)O[C@H]1c1ccccc1CN=[N+]=[N-]
- z-score [1]: -0.813 (inactive)
- composite z-score [2]: 0.222
- z-score [3]: 21.5 (active)
- z-score [4]: 3.96 (inactive)
- z-score [5]: 0.649 (inactive)
- z-score [6]: 0.321 (inactive)
- z-score [7]: -0.591
- z-score [8]: -0.331 (inactive)
- z-score [9]: 1.11 (inactive)
- z-score [10]: 2.29
- z-score [11]: -0.437
- z-score [12]: 0.368
- z-score [13]: -0.302
- z-score [14]: -0.966
- z-score [15]: -1.53
- z-score [16]: -2.38
- z-score [17]: -1.4 (inactive)
- z-score [18]: -0.789
- z-score [19]: 0.432
- z-score [20]: 1.17 (inactive)

SMILES: C=CCOC(=O)[C@@H]1[C@H]2C(=O)O[C@H](c3ccccc3)[C@H](c3ccccc3)N2[C@H](c2ccc(OCCOC(=O)[C@@H]3C[C@@H]4C(=O)NCC(=O)N4[C@@H]3c3cccc(OCCO)c3)cc2)[C@@]12C(=O)Nc1ccc(I)cc12
- z-score [1]: -0.407 (inactive)
- composite z-score [2]: 0.42
- z-score [3]: 2.11 (inactive)
- z-score [4]: 0.636 (inactive)
- z-score [5]: 1.64 (inactive)
- z-score [6]: 0.572 (inactive)
- z-score [7]: -0.5
- z-score [8]: 1.72 (inactive)
- z-score [9]: 1.19 (inactive)
- z-score [10]: 1.37
- z-score [11]: 0.0646
- z-score [12]: 0.904
- z-score [13]: 0.646
- z-score [14]: -0.0922
- z-score [15]: 0.129
- z-score [16]: -0.941
- z-score [17]: 1.47 (inactive)
- z-score [18]: -0.446
- z-score [19]: -1.08
- z-score [20]: 0.0716 (inactive)

SMILES: CC(C)(C)OC(=O)CC[C@@]1(C(=O)O)N=C(c2ccc(OCCCO)cc2)O[C@@H]1c1ccccc1N=[N+]=[N-]
- z-score [1]: 0.592 (inactive)
- composite z-score [2]: 0.266
- z-score [3]: 31.5 (active)
- z-score [4]: 28.4 (active)
- z-score [5]: 1.79 (inactive)
- z-score [6]: 7.51 (inactive)
- z-score [7]: -0.342
- z-score [8]: -0.0442 (inactive)
- z-score [9]: 1.69 (inactive)
- z-score [10]: 0.907
- z-score [11]: 0.188
- z-score [12]: -0.364
- z-score [13]: 0.218
- z-score [14]: -0.0694
- z-score [15]: -0.385
- z-score [16]: -2.88
- z-score [17]: -1.08 (inactive)
- z-score [18]: -0.759
- z-score [19]: -1.12
- z-score [20]: 0.0421 (inactive)

SMILES: O=C/C=C/c1ccc(Cl)cc1
- z-score [1]: 0.73 (inactive)
- composite z-score [2]: -0.0885
- z-score [3]: -0.406 (inactive)
- z-score [4]: -2.04 (inactive)
- z-score [5]: -0.316 (inactive)
- z-score [6]: -2.54 (inactive)
- z-score [7]: 0.617
- z-score [8]: -0.506 (inactive)
- z-score [9]: -0.869 (inactive)
- z-score [10]: 1.44
- z-score [11]: 1.04
- z-score [12]: -0.0776
- z-score [13]: 0.265
- z-score [14]: -3.17
- z-score [15]: 0.45
- z-score [16]: 1.32
- z-score [17]: -0.34 (inactive)
- z-score [18]: -0.762
- z-score [19]: -1.25
- z-score [20]: -0.835 (inactive)

SMILES: O=C1O[C@H](c2ccccc2)[C@H](c2ccccc2)N2[C@H]1[C@@H](C(=O)N1CCN(c3ncccn3)CC1)[C@]1(C(=O)Nc3ccccc31)[C@H]2c1ccc(OCCO)cc1
- z-score [1]: 2.64 (inactive)
- composite z-score [2]: -0.0221
- z-score [3]: 7.83 (inactive)
- z-score [4]: 0.395 (inactive)
- z-score [5]: 0.81 (inactive)
- z-score [6]: -1.32 (inactive)
- z-score [7]: 2.11
- z-score [8]: 0.192 (inactive)
- z-score [9]: -1.33 (inactive)
- z-score [10]: -2.84
- z-score [11]: 0.404
- z-score [12]: 1.35
- z-score [13]: 0.121
- z-score [14]: 0.0498
- z-score [15]: -2.17
- z-score [16]: -0.592
- z-score [17]: 1.53 (inactive)
- z-score [18]: -1.16
- z-score [19]: -0.537
- z-score [20]: 1.18 (inactive)

SMILES: CCOC(=O)C[C@H]1[C@H](OC(=O)Cc2ccc3c(c2)OCO3)[C@@H](NC(=O)c2ccc(-c3ccccc3)cc2)c2cc(OCCCO)ccc2N1C(=O)c1ccccc1
- z-score [1]: 2.36 (inactive)
- composite z-score [2]: -0.122
- z-score [3]: 8.3 (active)
- z-score [4]: 1.63 (inactive)
- z-score [5]: -0.825 (inactive)
- z-score [6]: 0.505 (inactive)
- z-score [7]: -0.0321
- z-score [8]: -0.588 (inactive)
- z-score [9]: 0.674 (inactive)
- z-score [10]: 1.8
- z-score [11]: 1.8
- z-score [12]: 0.127
- z-score [13]: 1.66
- z-score [14]: -0.262
- z-score [15]: 0.0317
- z-score [16]: 3.09
- z-score [17]: -0.288 (inactive)
- z-score [18]: 0.965
- z-score [19]: -0.0178
- z-score [20]: 0.328 (inactive)

SMILES: C=C[C@@H](COC(C)=O)N(Cc1ccccc1[N+](=O)[O-])S(=O)(=O)c1ccc(Br)cc1
- z-score [1]: 1.43 (inactive)
- composite z-score [2]: -0.339
- z-score [3]: 2.44 (inactive)
- z-score [4]: -0.407 (inactive)
- z-score [5]: -0.885 (inactive)
- z-score [6]: -0.709 (inactive)
- z-score [7]: 3.16
- z-score [8]: -4.3 (inactive)
- z-score [9]: -0.628 (inactive)
- z-score [10]: -1.98
- z-score [11]: 1.8
- z-score [12]: 0.425
- z-score [13]: -0.491
- z-score [14]: -0.531
- z-score [15]: 0.0618
- z-score [16]: -0.464
- z-score [17]: -0.34 (inactive)
- z-score [18]: -0.872
- z-score [19]: -0.189
- z-score [20]: -1.61 (inactive)

SMILES: CC(C)(C)OC(=O)CC[C@]1(C(=O)N2CCCCC2)N=C(c2ccc(OCCCO)cc2)O[C@H]1c1ccccc1N=[N+]=[N-]
- z-score [1]: 1.66 (inactive)
- composite z-score [2]: 0.19
- z-score [3]: 32.1 (active)
- z-score [4]: 28.8 (active)
- z-score [5]: 2.17 (inactive)
- z-score [6]: 7.7 (inactive)
- z-score [7]: -0.167
- z-score [8]: -3.53 (inactive)
- z-score [9]: 0.976 (inactive)
- z-score [10]: -1.46
- z-score [11]: 1.12
- z-score [12]: 0.768
- z-score [13]: 0.63
- z-score [14]: -2.03
- z-score [15]: -0.99
- z-score [16]: 1.18
- z-score [17]: 1.92 (inactive)
- z-score [18]: -0.862
- z-score [19]: -0.715
- z-score [20]: -0.0762 (inactive)
